ASM inhibitor: human S-ASM enzyme inhibition | placental ASM, HMU-PC fluorogenic substrate, 60 min | Potency, µM (series often up to 57.5 µM), without a hit: at the top dose activity change, negative = inhibition, most hits filed as inhibitors | hit rate 0.006% among 340,000; note: potency is the fitted concentration of half-maximal effect
Target sequence (P17405 47-631 limits assumed): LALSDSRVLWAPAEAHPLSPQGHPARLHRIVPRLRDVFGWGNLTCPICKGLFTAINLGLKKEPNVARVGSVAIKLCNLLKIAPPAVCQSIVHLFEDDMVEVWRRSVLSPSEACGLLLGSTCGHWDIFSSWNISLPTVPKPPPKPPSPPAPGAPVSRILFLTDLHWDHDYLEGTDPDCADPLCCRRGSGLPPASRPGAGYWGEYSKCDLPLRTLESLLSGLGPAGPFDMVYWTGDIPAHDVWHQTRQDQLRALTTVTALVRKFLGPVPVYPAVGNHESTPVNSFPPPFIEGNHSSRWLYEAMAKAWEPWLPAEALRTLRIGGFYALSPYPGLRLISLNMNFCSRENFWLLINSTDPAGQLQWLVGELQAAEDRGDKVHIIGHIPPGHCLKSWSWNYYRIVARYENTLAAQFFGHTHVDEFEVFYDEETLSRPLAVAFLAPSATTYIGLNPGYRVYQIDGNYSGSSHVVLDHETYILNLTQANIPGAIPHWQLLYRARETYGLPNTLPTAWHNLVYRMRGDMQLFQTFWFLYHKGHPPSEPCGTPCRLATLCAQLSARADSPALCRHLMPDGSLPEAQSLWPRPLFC
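Fluorescence read-out (Ex 386 nm, Em 447 nm) after stopping the reaction at pH 10. Enzyme: ASM from human placenta; substrate HMU-PC0, 9 uM final; 60 min, 37 °C. Compound preincubation 10 min, ambient temperature.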
TDP1 cell CPT: DT40-hTDP1 cell growth loss with CPT | hit rate 12% among 420,000 | chicken DT40 Tdp1-/-;hTDP1 cells + 20 nM CPT, ATP luminescence, 48 h | Potency, µM (highest dose often 46.2 µM), without a hit: at the highest dose activity change, negative = growth inhibition, actives largely listed as inhibitors; note: potency is the fitted concentration of half-maximal effect; % is set by controls: 0 for no effect and ±100 for the full control effect; nearly all actives have a fitted effect of over 55% in size
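Chicken DT40 Tdp1-/- cells complemented with human TDP1, 400 cells/well, exposed to compounds plus 20 nM camptothecin for at least 48 h at 37 C; viability read as ATP content by CellTiter-Glo luminescence.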
TGFb inhibitor: inhibitors of TGF-b signaling; HepG2 CAGA-GFP TGF-b/SMAD3 reporter, GFP fluorescence, 18 h; TGF-beta stimulated, 500 pg/mL final; Potency, µM (titrated, usually from 46.1 µM), for the others: top-dose activity, negative = inhibition, most hits filed as inhibitors; hit rate 1.2% among 410,000; AID 588855; note: potency is the fitted concentration of half-maximal effect; % is set by controls: 0 for no effect and ±100 for the full control effect; nearly all actives have a fitted effect of over 65% in size
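Using HEPG2 CAGA-GFP reporter cells at 1000 cells/well, we pinned test compounds, stimulated with recombinant TGF-beta (500 pg/mL final) and measured total well GFP after 18 h.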
DT40 TDP1 no CPT: qHTS for Inhibitors of human tyrosyl-DNA phosphodiesterase 1 (TDP1): qHTS in cells in absence of CPT; DT40 Tdp1-/- hTDP1 cells, no CPT, ATP luminescence, 48 h; AID 686978, 2013; Potency, µM (top dose mostly 46.2 µM), inactives show at the top dose activity change, negative = growth inhibition, hits mostly inhibitors; hit rate 15% among 420,000; note: potency is the fitted concentration of half-maximal effect; % is set by controls: 0 for no effect and ±100 for the full control effect; nearly all actives have a fitted effect of over 55% in size
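A cellular qHTS used chicken DT40 cells lacking endogenous Tdp1 but carrying stably transfected human TDP1. Compounds were applied without camptothecin, and cell growth kinetics were judged by ATP-dependent luminescence after ≥48 hr.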
IL1B secr inh: blocks inflammasome-driven IL-1 beta release. THP-1 LPS/ATP IL-1B secretion, AlphaLISA, 16 h; stronger effect = lower value. activity change, % at 57.5 µM. hit rate 4.7% among 360,000; in the data active = activity change below about -50%; inconclusive = mostly about -30% to -49%; note: % is set by controls: 0 for no effect and ±100 for the full control effect
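Secreted IL-1B measured by AlphaLISA bead assay after 16 h compound exposure of THP-1 cells; compounds (final up to 57.5 uM) added 1 h before LPS (250 ng/mL) and ATP (1.25 mM) stimulation; lower signal means less secretion.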
HepG2 tox: kills HepG2 cells in TGF-b inhibitor counter-screen; hit rate 0.76% among 410,000; Potency, µM (doses to about 46.1 µM), for inactives: top-dose activity change, negative = cytotoxicity, hits mostly cytotoxic; HepG2 CAGA-GFP viability, ATP luminescence, 18 h; note: potency is the fitted concentration of half-maximal effect
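CellTiter-Glo luminescence gave cytotoxicity after 18 hours at 37 degrees C. The cells were HepG2 CAGA-GFP in 1% FBS DMEM, stimulated with 500 pg/mL TGF-beta after compound addition. %Activity was normalised to no-cell wells (complete cell-killing) and DMSO (no toxicity), and curves were fitted and classified.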
An asterisk follows results filed as active; u = inconclusive; x = no result shown. An excerpt weighted towards active compounds, which were near 19% of everything screened. Unless noted, calls come from the whole dose curve; as a rule, active = well fitted curve in the direction sought with a large enough effect; inconclusive = small, poorly fitted or top-dose-only effect, or another doubt; inactive = no such curve, though single readings can be large; an effect the other way counts as inactive or inconclusive.

SMILES	ASM inhibitor	TDP1 cell CPT	TGFb inhibitor	DT40 TDP1 no CPT	IL1B secr inh	HepG2 tox
CC(C)(C)c1ccc(C(=O)N/C(=C\c2ccco2)C(=O)Nc2ccccc2C(=O)O)cc1	5.9%	5.5%	-2.0%	-24.4%	2.7	3.7%
CN(Cc1ccccc1)C(=O)CN1C(=O)NC2(CCCCCCC2)C1=O	0.4%	-15.3%	u	u	0.0	-9.7%
Cc1cc(Cl)ccc1NC(=O)CN1C(=O)COc2ccc(S(=O)(=O)Nc3ccccc3)cc21	x	u	14.1µM*	u	x	-18.8%
Cc1cccc(C(=O)NCc2nnc(SCC(=O)NC3CCCC3)n2C)c1	-1.9%	-0.4%	18.7%	-4.1%	24.2	-10.8%
COc1cccc(OC)c1OCCCCCCN1CCN(C)CC1	-2.0%	-5.2%	-8.4%	-9.4%	4.8	-24.0%
O=C1/C(=C/c2ccc([N+](=O)[O-])cc2)C=C(c2ccccc2)N1c1ccc(O)cc1	-14.2%	5.17µM*	9.1%	2.91µM*	-99.3*	-9.4%
CC(=O)c1c(C)[nH]c(C(=O)N2CCN(c3cc(Cl)ccc3C)CC2)c1C	-14.6%	10.3µM*	0.0%	5.8µM*	21.2	-31.6%
Cc1cc(C(=O)N/N=C/c2ccco2)c2ccccc2n1	1.7%	u	13.6%	u	14.1	-12.0%
CCCNC(=O)c1cc(C2CCCCN2S(=O)(=O)c2cccc3cccnc23)on1 (stereo unspecified)	x	u	u	-20.7%	5.7	-12.3%
C=CCNC(=O)/C(C#N)=C/c1cn(-c2ccccc2)nc1-c1cccs1	105.4%	u	-19.0%	u	-9.2	-7.2%
COc1ccc(N2C(=O)/C(=C/c3ccc([N+](=O)[O-])cc3)C=C2c2ccccc2)cc1	-1.4%	3.66µM*	2.7%	2.91µM*	u	-13.0%
CS(=O)(=O)c1ccc(C(=O)OC2CCOC2=O)cc1[N+](=O)[O-] (stereo unspecified)	6.6%	u	u	u	u	-15.1%
CCOc1ccc(NC(=O)c2cnn3c(C(F)F)cc(-c4ccc(C)cc4)nc23)cc1	x	4.1%	-2.3%	6.5%	x	3.0%
CC(=O)Nc1cc(C(=O)NCc2ccccc2)ccc1Sc1ccc(C)cc1	x	u	0.0%	u	x	-1.1%
CC(C)n1nc(C(=O)OCC(=O)N2CC(=O)Nc3ccccc32)c2ccccc2c1=O	2.0%	-15.6%	16.1%	-22.5%	32.9	2.4%
Cc1nnc2ccc(-c3cccc(NC(=O)c4ccc(Br)o4)c3)nn12	-1.5%	u	3.2%	23.1µM*	-65.0*	-34.8%
Cc1ccc(/C=N\NC(=O)C2CN(S(=O)(=O)c3ccccc3)CCN2S(=O)(=O)c2ccccc2)cc1 (stereo unspecified)	-10.4%	u	-2.1%	18.4µM*	-4.5	-7.4%
COc1ccc(-c2nc(N)n(S(=O)(=O)c3ccc(C)cc3)n2)cc1	-1.5%	u	3.8%	u	0.0	2.2%
Nc1nc2c(ncn2-c2ccccc2)c(=O)[nH]1	-0.7%	-5.4%	9.6%	1.7%	9.2	-1.7%
O=C(CN1CCOCC1)N/N=C/c1c(O)ccc2ccccc12	71.9%	7.31µM*	-4.2%	9.2µM*	59.6	-0.4%
O=c1cc(-c2ccc(O)c(O)c2)oc2ccc3ccccc3c12	-4.9%	u	-18.4%	14.6µM*	6.6	-4.8%
CCOC(=O)c1ccc(Nc2cc(C)nc(-c3ccccc3)n2)cc1	-12.7%	4.61µM*	-22.2%	5.17µM*	39.9	1.7%
Cc1cc2[nH]c(=O)c(=O)[nH]c2cc1S(=O)(=O)NCC(C)c1ccccc1 (stereo unspecified)	x	-14.2%	-5.9%	-0.1%	-4.9	-25.8%
Cc1ccc(CS(=O)(=O)c2ncc(Cl)c(C(=O)Nc3nc4ccc(C)cc4s3)n2)cc1	x	2.91µM*	-27.6%	3.66µM*	x	-51.0%
Cc1cc(C)cc(NC(=O)Nc2nnc(N(C)C3CCCCC3)s2)c1	x	14.6µM*	3.0%	u	x	-0.1%
SMILES	ASM inhibitor	TDP1 cell CPT	TGFb inhibitor	DT40 TDP1 no CPT	IL1B secr inh	HepG2 tox
COC(=O)Nc1ccc(S(=O)(=O)NC2CCCCC2)cc1	-0.4%	-12.9%	-4.3%	-16.5%	10.1	5.5%
Cc1sc(N/N=C/c2cc([N+](=O)[O-])ccc2O)nc1-c1ccccc1	-12.0%	14.6µM*	6.7%	14.6µM*	7.4	-6.2%
COc1ccccc1NS(=O)(=O)c1cc(C(=O)N2CCN(C/C=C/c3ccccc3)CC2)ccc1C	1.7%	u	u	u	-8.1	2.9%
O=C(CCc1nnc(Cc2c[nH]c3ccccc23)o1)NCC1CC12CCCCC2 (stereo unspecified)	1.1%	u	-4.4%	25.9µM*	-4.9	-10.3%
CCc1noc2nc(C)n(CC(=O)O)c(=O)c12	x	9.5%	u	-1.0%	x	3.1%
Cc1ccc2c(c1)[C@H]1[C@H](CO2)[C@H](c2ccccc2)[C@]2(C)C(=O)Nc3cc(F)c(F)cc3C(=O)N12	-25.4%	u	-1.9%	u	u	-10.6%
O=C(Cn1nnc2ccccc21)Nc1ccccc1[N+](=O)[O-]	-2.1%	6.4%	-3.2%	-49.6%	-79.0*	-4.2%
O=C(Nc1ccc(Cl)cc1)c1ccc2c(c1)N(Cc1ccccc1)CCS2	x	14.6µM*	-11.6%	u	x	-17.7%
CCC(C)NC(=O)/C(=C/c1ccco1)c1ccccc1 (stereo unspecified)	-1.8%	u	4.0%	u	14.5	9.2%
CCOc1ccc(NC(=O)C2CCN(S(=O)(=O)c3c(C)noc3/C=C/c3ccco3)CC2)cc1	x	-18.2%	u	u	x	-21.0%
COc1cccc(-c2ccc(NC(=O)C3CCCN(Cc4cnc(N(C)C)s4)C3)cc2)c1 (stereo unspecified)	-6.5%	18.4µM*	u	23.1µM*	15.2	-38.8%
COc1ccc(-n2c(C)cc(C(=O)CN3C(=O)NC4(CCCc5sccc54)C3=O)c2C)cc1 (stereo unspecified)	-1.7%	16.4µM*	u	20.6µM*	-5.4	-5.6%
CCC(Oc1ccccc1)C(=O)N(Cc1ccccc1)c1ccccn1 (stereo unspecified)	-0.2%	u	-1.5%	16.4µM*	0.0	-5.3%
Cc1ccc(NC(NC(=O)c2cccnc2)C(Cl)(Cl)Cl)cc1 (stereo unspecified)	3.5%	u	-11.0%	u	6.4	-19.9%
CCCN1C(=O)SC(CC(=O)Nc2ccc(Br)cc2)C1=O (stereo unspecified)	-0.8%	u	-0.6%	12.6µM*	-0.9	-18.7%
COc1ccccc1Nc1nc(-c2cccs2)cs1	-20.0%	-4.3%	-23.7%	-1.0%	-7.6	-22.8%

High-throughput results from PubChem.
